Rows were chosen to be rich in hits. Some 3.9% of all compounds tested hit in one or more screens of this group.
D1 antag – blocks dopamine activation of the human D1 receptor; P21728; HEK293 TREx D1 cells, calcium flux, dopamine EC80; active compounds read low; activity change, negative = inhibition, % at 10 µM; actives 3.2% (n = 360,000); AID 504652; in the data active means activity change below about -30%; further: on the % scale 0 is the no-effect control and ±100 the full control effect
Target sequence (P21728 whole entry, looked up): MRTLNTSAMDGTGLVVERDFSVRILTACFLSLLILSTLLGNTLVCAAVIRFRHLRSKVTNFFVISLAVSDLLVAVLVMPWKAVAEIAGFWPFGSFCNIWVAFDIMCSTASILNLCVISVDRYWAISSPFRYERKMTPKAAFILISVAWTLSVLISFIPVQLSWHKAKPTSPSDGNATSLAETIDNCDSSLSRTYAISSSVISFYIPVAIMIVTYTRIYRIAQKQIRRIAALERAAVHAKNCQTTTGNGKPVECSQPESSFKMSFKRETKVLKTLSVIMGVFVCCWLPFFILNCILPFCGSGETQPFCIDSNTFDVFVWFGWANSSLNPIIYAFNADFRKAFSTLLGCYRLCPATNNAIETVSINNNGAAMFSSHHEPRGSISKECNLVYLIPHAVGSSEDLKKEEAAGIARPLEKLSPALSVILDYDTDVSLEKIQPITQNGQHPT
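After overnight tetracycline induction at 30 C, force-coupled D1 HEK293 cells took up a no-wash calcium dye at room temperature. Compounds were added and monitored 180 s, and the response to EC80 dopamine was then recorded.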
D1 PAM – enhances dopamine response at the human D1 receptor | HEK293 TREx D1 cells, calcium flux, dopamine EC20 potentiation | actives 0.036% (n = 360,000) | potentiation, % at 10 µM | AID 504651 | P21728; in the data active means potentiation above about 30%; further: 0% is about no effect
D1 agonist – human D1 receptor agonism; P21728; HEK293 T-REx D1 cells, calcium flux, agonist mode; activation, % at 2 µM; actives 1% (n = 360,000); in the data active means activation above about 30%; further: 0% is about no effect
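Agonism was scored from calcium flux recorded over 180 s (1 read/s) after pintool compound addition, following a 10-cycle baseline. Cells were inducible force-coupled HEK293 TREx D1, plated overnight at 30 C and loaded with no-wash calcium dye.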
Eya2 inh – blocks the phosphatase activity of human Eya2 | Potency, µM (doses to about 76.9 µM), for inactives: at the top dose activity, negative = inhibition, actives largely listed as inhibitors | recombinant Eya2, OMFP fluorescence dephosphorylation (OMFP is methylfluorescein phosphate) | AID 488837 | actives 0.006% (n = 330,000); further: potency means the concentration at half of the fitted maximal effect; on the % scale 0 is the no-effect control and ±100 the full control effect
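Eya2 (0.2 uM) preincubated 10 min at ambient with compound, then OMFP substrate added at 50 uM; 10 min reaction in 50 mM HEPES pH 7.5, 50 mM NaCl, 5 uM MgCl2, 0.05% BSA, 1 mM DTT. Fluorescence read at Ex 485/Em 525 nm.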
USP2a inh – USP2a (human) protease inhibition | O75604 | USP2 core, Ub-CHOP2 coupled fluorogenic reporter, 485/531 | Potency, µM (doses to about 38.3 µM), inactives show at the highest dose activity change, negative = inhibition, hits mostly inhibitors | actives 0.01% (n = 330,000) | AID 463254;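 further: potency means the concentration at half of the fitted maximal effect; plate controls were DMSO wells for no effect and full inhibition by NEM control for full effect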
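USP2 core (10nM final) preincubated 30min RT with compound in 20mM Tris-HCl pH 8.0, 2mM CaCl2, 2mM beta-mercaptoethanol, 0.05% CHAPS; 25nM Ub-CHOP2 plus 25nM reporter substrate added, fluorescence (Ex485/Em531) read after 60min.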
GALK inhibitor – blocks human galactokinase activity. actives 0.007% (n = 270,000). Purified GALK, Kinase-Glo residual ATP luminescence. P51570. Potency, µM (titrated, usually from 57.5 µM), for inactives: top-dose activity change, negative = inhibition, usual class: inhibitors; further: potency means the concentration at half of the fitted maximal effect; on the % scale 0 is the no-effect control and ±100 the full control effect
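Kinase-Glo Plus luminescence measured ATP left after a 1 h room-temperature reaction. The reaction used 5 nM GALK, 100 uM galactose and 35 uM ATP at pH 8.0 (20 mM HEPES, 5 mM MgCl2, 60 mM NaCl, 1 mM DTT, 0.01% BSA).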
An asterisk follows results filed as active; ? = inconclusive; nt = no result shown. Unless noted, the call rests on the fitted dose curve; in most records, active means well fitted inhibition curve with a large enough effect; inconclusive means small, poorly fitted or top-dose-only effect, or effect the other way; inactive means flat fitted curve, though single readings scatter.

SMILES	D1 antag	D1 PAM	D1 agonist	Eya2 inh	USP2a inh	GALK inhibitor
CC(=O)Cc1nsc(NC(=O)c2ccc(F)cc2)n1	-80*	-4	0	13%	2%	-2%
COC(=O)c1cc(NC(=S)NCc2ccc(Cl)cc2)cc(C(=O)OC)c1	-17	-4	29	1%	0%	2%
O=C(CCc1nc(-c2ccccc2F)no1)Nc1cccc(C(F)(F)F)c1	-29	-3	32*	nt	nt	nt
CCN1CCN(C(C(=O)NC2CCCC2)c2ccc(Cl)cc2)CC1 (configuration not stated)	-38*	-3	1	-7%	-1%	2%
CCC(C)NC(=O)c1ccccc1NC(=O)c1ccc(CSc2ccccc2)cc1 (configuration not stated)	-4	-4	36*	6%	0%	0%
Cc1cccc(NC(=O)c2cc(S(=O)(=O)N3CCc4ccccc43)cn2C)c1	5	-2	8	-2%	1%	nt
Cc1ccc(-n2ncc3c(NCCc4ccccc4)ncnc32)cc1Cl	-36*	-3	7	nt	nt	nt
CCCCCOc1ccccc1Cn1c(=O)oc2ccc(C)cc21	-48*	-1	10	nt	nt	nt
Cc1nn(C(C)C(=O)NCC2CCCO2)c(=O)c2cc3occc3n12 (configuration not stated)	-33*	-9	0	nt	nt	3%
COc1ccccc1CNC(=O)CCCCn1c(=O)c2ccccc2n(Cc2ccccc2C)c1=O	6	0	-1	nt	nt	nt
c1ccc(CNc2nc3c(-c4ccccc4)nnn3c3ccccc23)cc1	-5	0	-1	nt	nt	nt
Cc1cc(C)cc(NC(=O)c2cccc(N3CCCS3(=O)=O)c2)c1	-7	0	2	nt	nt	nt
COc1cccc(/C=N/N2C(=O)CSC2=S)c1O	-13	-14	2	1%	1%	nt
CCC(CC)NC(=O)COC(=O)c1cc(Br)ccc1Cl	-36*	-5	0	-2%	1%	-1%
COc1ccc(Br)cc1CNC(=O)C1COc2ccccc2C1 (configuration not stated)	-6	0	1	nt	nt	nt
C/C(N)=C(/C#N)C(=O)CSc1nnc(-c2ccc(OC(F)F)cc2)o1	-37*	-7	4	-5%	-4%	-3%
COc1ccc(C(=O)COC(=O)c2cc(-c3cccs3)nc3ccccc23)cc1	-2	1	9	nt	nt	nt
Cc1nc(SCC(=O)Nc2ccc3c(c2)OCCO3)c2oc3ccccc3c2n1	-7	-1	4	-5%	0%	-1%
CCCCCCCCCCOC(=O)Cn1c(COc2ccccc2C)[n+](C)c2ccccc21	4	-4	76*	-30%	?	0%
CCCCCCCCCC(=O)NC(CN1CCOCC1)[C@H](O)c1ccccc1 (some centres not stated)	nt	nt	nt	-4%	nt	nt
CCOC(CNC(=O)c1ccc(N2CCc3ccccc32)c([N+](=O)[O-])c1)OCC	-37*	-9	12	0%	3%	1%
COc1c(C)cc(NS(=O)(=O)c2ccc3c(c2)OCCO3)cc1C	6	-5	3	nt	nt	nt
CN(Cc1ccccc1)S(=O)(=O)c1ccc(F)c(C(=O)Nc2cc(Cl)cc(Cl)c2)c1	13	5	-3	nt	nt	nt
CC(C)(C)C(=O)OC/C(N)=N/OC(=O)c1ccc(Cl)cc1	-43*	-3	7	-7%	0%	4%
CN(C)c1ccc(NC2=C(Cl)C(=O)c3ccccc3C2=O)cc1	-66*	-13	9	-15%	-2%	nt
Cn1c(C(=O)NCc2ccc(F)cc2)cc2c(=O)n(C)c3ccccc3c21	-5	-2	1	nt	nt	nt
O=C(NCc1ccccn1)c1nn(-c2ccccc2F)nc1CO	0	-1	1	nt	nt	nt
COc1ccc(N(CC(=O)N2CCN(c3cccc(OC)c3)CC2)S(=O)(=O)c2c(C)noc2C)cc1	-4	2	-1	nt	nt	nt
Cc1ccc(S(=O)(=O)NNC(=O)c2ccccc2-n2cccc2)cc1	-1	1	9	1%	0%	-3%

Assay outcomes as filed in PubChem BioAssay.
